Results on 24 compounds are retold here after PubChem BioAssay AID449762 (Southern Research Specialized Biocontainment Screening …, 2010).

The whole screen tested about 330,000 compounds, of which about 1,900 (0.58%) were called active. Roughly 4% stayed inconclusive and do not appear here. Cut-off read from the data, not from the text of the source: inconclusive = inhibition above about 70% without an active follow-up result; inactive = below that. Only a sample is shown. Results with a measured potency or affinity are listed apart.

The test in a line: M. tuberculosis growth inhibition, HTS (AID 449762).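 Note: bacterial growth assessed after seven days of incubation.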 The following applies: M. tuberculosis H37Rv growth inhibition, 7H9 media; at 25 µM; stronger effect = higher value.
Consider `CCn1c(O)c(N=Nc2cccc(S(=O)(=O)N3CCOCC3)c2)c(=O)n(CC)c1=S`, for which the inhibition is -2.11% (inactive). For `O=C(Nc1cccc(C(=O)N2CCCc3ccccc32)c1)c1ccccc1` the value was 6.88% (inactive).

For the compound `COc1ccccc1C(=O)NC(=O)Nc1c(C)cc(C)cc1C`, the inhibition is 1.95% (inactive). Next, `COc1ccc(-c2nc(-c3ccncc3)no2)c(OC)c1`: 4.47% (inactive). Next, `COc1ccc(S(=O)(=O)N2CCC(c3cc(-c4cccc5ccccc45)n[nH]3)CC2)cc1`: 66.5% (inactive).

Consider `COc1ccc(S(=O)(=O)Nc2c(F)cccc2F)cc1`, for which the inhibition is 6.44% (inactive).

As to `COc1cccc(NS(=O)(=O)c2nc3nc(C)cc(C)n3n2)c1`, the inhibition was -2.88% (inactive). Next, `COc1ccc(CNS(=O)(=O)c2cc3c4c(c2)C(C)C(=O)N4CCC3)cc1` (centres undefined): -1.95% (inactive). Next, `COc1ccc(CCC(=O)NCCS(=O)(=O)N2CCN(c3ccccc3F)CC2)cc1`: 9.75% (inactive); `CN1CCCN(C(=O)c2cccc(Br)c2)CC1`: -4.86% (inactive). For `c1ccc(-c2nnc(-c3ccccn3)c(-c3ccccn3)n2)nc1` the value was 0.73% (inactive). As for `c1ccc(-c2nc(-c3ccccn3)nc(-c3ccccn3)n2)nc1`, the inhibition is 14.8% (inactive). Next, `c1ccc(-c2ccccn2)nc1`: 11.8% (inactive); `CC(C)Nc1nc(-c2ccccn2)nc(-c2ccccc2)c1C#N`: -1.18% (inactive); `O=C(NCC(c1cccnc1)N1CCN(c2ccc(F)cc2)CC1)Oc1ccccc1` (centres undefined): -8.33% (inactive). Consider `CCc1cccc(NC(=O)CCCN2C(=O)NC(C)(C)C2=O)c1`, for which the inhibition is -11.7% (inactive). For `C[C@@H]1CCCCCCCCC(=O)OCCN(C(=O)OC(C)(C)C)[C@H](C)CCCCCCCCC(=O)OCCN1C(=O)OC(C)(C)C` the value was 3.06% (inactive). Next, `C[C@@H]1CCCCCCCCC(=O)OCCN(C(=O)OC(C)(C)C)[C@H](C)CCCCCCCCC(=O)OCCN(C(=O)OC(C)(C)C)[C@H](C)CCCCCCCCC(=O)OCCN(C(=O)OC(C)(C)C)[C@H](C)CCCCCCCCC(=O)OCCN1C(=O)OC(C)(C)C`: -0.93% (inactive).

`COc1ccc(N2CCN(C(=O)CCNS(=O)(=O)c3ccc(C)cc3)CC2)cc1`: the inhibition was -1.98% (inactive). For `C[C@H](NC(=O)N1CCn2c1nc1ccccc12)C(=O)N1CCCCC1` the value was -4.78% (inactive). For `CN(CCOc1ccccc1)C(=O)C1CCC(=O)N(CCCN2CCOCC2)C1` (centres undefined) the value was 14.5% (inactive); for `Nc1nc2ccccc2n1CCOc1ccc(F)cc1`, 41.5% (inactive); for `Nc1nc2ccccc2n1CCOc1ccc(Cl)cc1`, 9.81% (inactive). For `CN(C)S(=O)(=O)c1cc(NC(=O)CN2CCN(c3ccccc3)CC2)ccc1Cl` the value was 1.87% (inactive).
